Experimental findings from PubChem BioAssay AID1240 (Sanford-Burnham Center for Chemical Genomics, 2008) are described below.

About 800 (1.6%) of roughly 50,000 compounds showed an effect of 50% or more. Shown is part of a subset that was picked to be rich in strong results.

The target in the experiment is Bcl-2-like protein 10 (Homo sapiens) (UniProt Q9HD36). Put plainly: Phenotype converters, Bcl-B/TR3 peptide binding displacement, primary biochemical FP (AID 1240).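 Note: 0% = Bcl-B with tracer peptide and DMSO and 100% = tracer peptide lacking Bcl-B.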 The following applies: GST-Bcl-B / FITC-TR3 peptide fluorescence polarization; stronger effect = higher value; compound at 3.75 mg/L.
Bcl-2-like protein 10 (Homo sapiens), sequence (Q9HD36 whole entry, looked up): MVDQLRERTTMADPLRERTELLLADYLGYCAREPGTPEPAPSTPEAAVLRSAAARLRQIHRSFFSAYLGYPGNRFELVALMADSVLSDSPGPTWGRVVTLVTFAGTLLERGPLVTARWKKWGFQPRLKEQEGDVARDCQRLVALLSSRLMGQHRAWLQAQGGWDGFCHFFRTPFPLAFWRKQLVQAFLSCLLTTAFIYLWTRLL
For `COc1cc(/C=C2\C(=O)NN(c3ccccc3)C2=O)cc(OC)c1OC`, the displacement stood at -6.6%.

As for `Cc1c(-c2ccc(Cl)cc2)nc2ccccc2c1C(=O)O`, the displacement was -6.5%.

In the case of `Cn1c(O)c(N=NC(=O)c2ccccc2NC(=O)c2ccccc2)c2ccccc21`, the displacement was -4%.

On to `O=c1[nH]c(=O)n(-c2ccccc2Cl)c(O)c1C=NCCCn1ccnc1`, for which the displacement was determined as 11.5%.

For `COc1ccc(N2Cc3ccc(C(=O)NN)cc3C2)cc1`, the displacement was -29.2%.

As for `O=C(COC(=O)CN1C(=O)c2ccccc2C1=O)Nc1cccc2ccccc12`, the displacement came to -8.1%.

For `COc1ccc(C2=C/C(=C/c3ccc(Cl)cc3)C(=O)O2)cc1`, the displacement was -4.1%.

Take `O=C(CSc1nc2ccccc2[nH]1)N/N=C/c1cccc(Cl)c1Cl`: the displacement is -5.4%.

Consider `O=C1CC(c2ccccc2)CC(O)=C1C=Nc1ccc(Br)cc1` (stereo not given), for which the displacement stood at -3.8%.

With `Cc1ccc([N+](=O)[O-])cc1NC(=O)CC1Sc2ccccc2NC1=O` (stereo not given), the displacement came out at 3.4%.

With `NS(=O)(=O)c1ccc(N/C=C/C(=O)c2ccco2)cc1`, the displacement worked out at 74.8%.

Turning to `COC(=O)c1cc(NC(=O)COc2ccccc2[N+](=O)[O-])cc(C(=O)OC)c1`, the displacement came to 13%.

With `N/C(=N/S(=O)(=O)c1ccc(Br)cc1)c1ccccc1`, the displacement is 8.5%.

On to `COc1ccccc1N1C(=O)NC(=O)/C(=C/c2ccc(OC)c3ccccc23)C1=O`, for which the displacement amounted to 5.3%.

`COc1ccc(N2C(=O)/C(=C\c3cc(OC)ccc3OC)SC2=S)cc1`: the displacement came to 28.3%.

In the case of `CC(=O)OC1CC(C)(C)N([O])C(C)(C)C1`, the displacement is 5.8%.

For the molecule `CCOC(=O)c1c(NC(C)=O)sc2cc(C(C)(C)C)ccc12`, the displacement stood at -4.1%.

As to `Cc1ccc2c(nc3s/c(=C\c4cccc(Cl)c4Cl)c(=O)n32)c1C`, the displacement worked out at -9.5%.

For `COC(=O)c1ccc(NC(=O)CC2Sc3ccccc3NC2=O)cc1` (stereo not given), the displacement is 3.1%.

Consider `Cc1ccc(C2=NC(=O)/C(=C/c3ccc4c(c3)OCO4)S2)cc1`, for which the displacement amounted to 0.5%.

For the molecule `Cc1cccc(N2C(=O)/C(=C/c3ccc(N(C)C)cc3)SC2=S)c1`, the displacement is -5.4%.

In the case of `Cc1ccc(C(=O)N2CCC(Cc3ccccc3)CC2)o1`, the displacement came out at 6.7%.

For the molecule `CCN1C(=O)/C(=C\c2ccc(F)cc2)C(C(=O)OC)=C1C`, the displacement is 34.2%.

Turning to `CCC1=NN2C(=N)/C(=C/c3ccc(-c4ccc([N+](=O)[O-])cc4OC)o3)C(=O)N=C2S1`, the displacement is 4.4%.

As to `CCCOc1cccc(C(=O)Nc2ccc(F)c([N+](=O)[O-])c2)c1`, the displacement is 13.4%.

As to `O=[N+]([O-])c1ccc(N/N=C/c2ccc(-c3ccc(Cl)cc3)o2)cc1`, the displacement is -4%.

Consider `Nc1nc(SCc2ccc(Cl)cc2)nc2sc3c(c12)CCN(Cc1ccccc1)C3`, for which the displacement was 16.8%.

`COc1cc2c(C)nc3c(cnn3-c3ccccc3)c2cc1OC`: the displacement was -5.8%.

For the molecule `COc1ccc(C(=O)N2CCN(Cc3ccc4c(c3)OCO4)CC2)cc1OC`, the displacement is 10.6%.

Consider `COc1ccc(OC)c(/C=C2/C=C(c3ccccc3)OC2=O)c1`, for which the displacement turned out to be -24.5%.

As to `CCc1ccc(S(=O)(=O)Nc2ccccc2OC)cc1`, the displacement is 13.8%.

Take `CC(=O)NC1=NC(=O)/C(=C\c2cccc([N+](=O)[O-])c2)S1`: the displacement was found to be -42.2%.

With `Cc1ccc(C2OC3(C(=O)c4ccccc4C3=O)C(c3cccc(Cl)c3)C23C(=O)c2ccccc2C3=O)cc1` (stereo not given), the displacement came to 2%.

As to `C=CCN1C(=O)/C(=C\c2ccccc2)C(C(=O)OC)=C1C`, the displacement came out at -2.2%.

Turning to `Cc1cc(=O)oc2c1c(C)nn2-c1ccc(Br)cc1`, the displacement was 2.1%.

Take `Cc1ccc2nc(-c3ccc(O)cc3)sc2c1`: the displacement is 12.7%.

Turning to `Cc1c(NC(=O)c2ccc(-c3cccc([N+](=O)[O-])c3)o2)cccc1-c1nc2ccccc2s1`, the displacement amounted to 3.7%.

Regarding `COc1ccc(-c2cc(C(F)(F)F)n3nc(C(=O)NCc4ccco4)c(Cl)c3n2)cc1OC`, the displacement is -5.3%.

Take `NC(=S)N/N=C/c1cccn1-c1ccc([N+](=O)[O-])cc1`: the displacement was -1%.

On to `COc1ccccc1/C=C1/SC(=Nc2ccc(F)cc2)NC1=O`, for which the displacement came to 161%.

For the molecule `CCC(=O)Nc1nc(C)c(-c2csc(Nc3cccc(C(=O)O)c3)n2)s1`, the displacement worked out at 34.5%.

Consider `COc1cc(-c2ccccc2)nc(N)n1`, for which the displacement came out at -5.4%.

On to `O=C(CN1C(=O)/C(=C/c2cccc(Br)c2)SC1=S)Nc1ccccn1`, for which the displacement turned out to be 69%.

Regarding `CCN(CC)C(=O)Cc1ccc2c3c(cccc13)CC2`, the displacement is 12.7%.

As for `CCCCOC(=O)c1cccc(NC(=O)COc2ccc3c(C)cc(=O)oc3c2)c1`, the displacement came to -41.8%.

Regarding `O=c1oc2c(CN3CCOCC3)c(O)ccc2cc1-c1nc2ccccc2[nH]1`, the displacement worked out at 139%.

`O=c1c2c(nc3cc(-c4ccco4)[nH]n13)CCS2`: the displacement amounted to 78.9%.

On to `O=C(O)c1cccc(NC2=C(Cl)C(=O)N(c3ccc(Cl)cc3)C2=O)c1`, for which the displacement is 32%.

For the molecule `CCOC(=O)c1ccccc1NC(=O)CN(c1ccc(Br)cc1)S(C)(=O)=O`, the displacement was -5%.

With `O=c1/c(=C/c2ccc(C(F)(F)F)cc2)sc2nc3ccccc3n12`, the displacement amounted to 2%.

Turning to `O=c1oc2c(CN3CCOCC3)c(O)ccc2cc1-c1nc2ccccc2s1`, the displacement was 118%.

In the case of `CC(C)c1ccc(/C=C2/SC(=O)N(c3ccccc3)C2=O)cc1`, the displacement was 1.4%.

As for `O=c1c2ccccc2nc(/C=C/c2ccccc2[N+](=O)[O-])n1-c1cccc2ccccc12`, the displacement turned out to be -7%.

For the molecule `COc1ccc(C2CC(c3ccc(F)cc3)=NN2c2ccccc2)cc1OC` (stereo not given), the displacement worked out at 64.4%.

For `Cc1cc(Nc2ccc3c(c2)n(C)c(=O)n3C)n2c(nc3ccccc32)c1C#N`, the displacement was found to be 22.5%.

On to `COc1ccc(/C=C2/Sc3ccccc3C2=O)cc1Br`, for which the displacement is 116%.

`CC1CCN(C2=NC(=O)/C(=C/c3ccc(N(C)C)cc3)S2)CC1`: the displacement is 157%.

As to `COc1ccc(C)cc1NC(=O)c1cccnc1`, the displacement is 20.4%.

In the case of `O=C(/C=C/c1ccccc1)Nc1nnc(-c2ccccc2)s1`, the displacement is 7.6%.

Turning to `O=C(CSc1nc2ccc([N+](=O)[O-])cc2s1)N1CCOCC1`, the displacement is 1.4%.

`C/C(=N\Nc1nc(C)cc(-c2ccccc2)n1)c1cccc(N)c1`: the displacement turned out to be -15.5%.

As to `COc1ccc2c(c1OC)C(=O)OC2Nc1ccccc1Br` (stereo not given), the displacement is -5.8%.

As for `Cc1cc(/C=C2/NC(=S)NC2=O)c(C)n1-c1ccc(N2CCOCC2)cc1`, the displacement was -9%.

`O=c1c2c3c(sc2[nH]c(=S)n1-c1ccccc1)CCC3`: the displacement turned out to be -2.5%.

For `Cc1ccc(C(=O)NCCCN2CCOCC2)c2ccccc12`, the displacement amounted to -1.8%.

`O=C(Nc1ccccc1)c1ccccc1N=Cc1ccc(C=Nc2ccccc2C(=O)Nc2ccccc2)cc1`: the displacement came to 121%.

Turning to `O=C(COc1ccc([N+](=O)[O-])cc1)Nc1cc(-c2nc3ccccc3s2)ccc1Cl`, the displacement is 9%.

Regarding `CC(NC(=O)c1cc2cc([N+](=O)[O-])ccc2oc1=O)c1ccccc1` (stereo not given), the displacement is 12.2%.

Take `COc1ccc(N2C(=O)NC(=O)/C(=C/c3ccc(-c4ccc(F)cc4)o3)C2=O)cc1`: the displacement came to 100%.

In the case of `CCOC(=O)C1=C(O)/C(=C/c2ccc(OCC)cc2)SC1=Nc1ccc([N+](=O)[O-])cc1`, the displacement was found to be 122%.

For `CC(C)c1ccc(N2C(=O)NC(=O)/C(=C/c3ccccc3O)C2=O)cc1`, the displacement is 0.6%.

Regarding `Cc1cc(/C=C2/NC(=S)NC2=O)c(C)n1-c1cccc(Cl)c1`, the displacement is -12.9%.

In the case of `CCOC(=O)C1=C(O)CSC1=Nc1ccc([N+](=O)[O-])cc1`, the displacement worked out at 112%.

As to `C=CCN1C(=O)/C(=C\c2ccc(C(=O)OC)cc2)SC1=S`, the displacement was 7.8%.

Regarding `CCc1cccc(C)c1NC1C=CS(=O)(=O)C1` (stereo not given), the displacement worked out at 52.3%.

As for `COc1ccc(/C=C2\C(=O)NC(=O)N(c3cccc(Br)c3)C2=O)cc1OC`, the displacement was determined as 120%.

On to `O=C(O)c1ccccc1S(=O)CCO` (stereo not given), for which the displacement was 6.8%.

Regarding `CCOc1ccc(N2C(=O)S/C(=C\c3ccc(C)o3)C2=O)cc1`, the displacement worked out at 108%.

In the case of `O=C(/C=C/c1ccc(-c2ccccc2[N+](=O)[O-])o1)c1cc2ccccc2o1`, the displacement turned out to be 44.1%.

In the case of `N#C/C(=C/c1c[nH]c2ccccc12)C(=O)Nc1cccc(Br)c1`, the displacement amounted to 90.7%.

Consider `Cc1cc(C=C2C(=O)c3ccccc3C2=O)c(C)n1-c1cccc(Cl)c1`, for which the displacement was found to be 180%.

As to `CCOC(=O)CSc1nnc2c3ccccc3n(CC)c2n1`, the displacement is -10.4%.

For the molecule `CC1=C(C(=O)OC(C)C)C(c2ccc(Cl)c(Cl)c2)N2C(=O)CCSC2=N1` (stereo not given), the displacement is 15.3%.

Turning to `Cc1ccc(NC(=O)/C(=C/c2ccccc2)c2ccccc2)cc1C`, the displacement amounted to 12.1%.

For the molecule `Cc1cccc(C(=O)O/N=C(\N)c2ccc(Br)cc2)c1`, the displacement is -0.6%.

Consider `Cc1ccc(/C(O)=C/c2nc3ccccc3[nH]c2=O)o1`, for which the displacement was 130%.

As to `Cc1ccccc1OCC(=O)N1CCCc2ccccc21`, the displacement stood at -4.9%.

For the molecule `CSc1ccc(Cl)c(C(=O)Nc2ccc(Cl)cn2)c1`, the displacement came out at -39.3%.

On to `Cc1ccc(/C=C(\C#N)c2nn(-c3ccccc3)c(N)c2C#N)cc1`, for which the displacement was 2.5%.

`COc1ccc(C2=NN(C(C)=O)C(c3ccccc3OC)C2)cc1` (stereo not given): the displacement worked out at 2.3%.

Regarding `NS(=O)(=O)c1ccc(-c2ccc(/C=C3\Sc4ccccc4C3=O)o2)cc1`, the displacement is -71.8%.

For the molecule `CCOC(=O)C1=C(C)N=c2s/c(=C\c3ccc(Br)o3)c(=O)n2C1c1ccc(F)cc1` (stereo not given), the displacement came to 11.2%.

Turning to `Cc1ccc(N2CCCCC2)c2c1C(=O)c1ccccc1C2=O`, the displacement is 1.1%.

For `CCOc1ccc(/C=C2/C(=O)NC(=O)N(c3ccc(OC)cc3)C2=O)c(OCC)c1`, the displacement was determined as -4%.

Consider `O=C(COc1ccccc1Cl)N1CCN(c2ccc([N+](=O)[O-])cc2)CC1`, for which the displacement is -3.3%.

As to `Cc1ccc(C(=O)Nc2ccc(NC(=O)c3ccco3)c(Cl)c2)cc1C`, the displacement was -8.9%.

Consider `O=c1/c(=C\c2ccccc2OCc2cccc3ccccc23)sc2nc3ccccc3n12`, for which the displacement turned out to be 104%.

With `NC(=O)c1ccc(NC(=O)COc2ccccc2Cl)cc1`, the displacement is -2%.

Consider `Cc1ccc2oc(-c3cccc(NC(=O)/C=C/c4cccc([N+](=O)[O-])c4)c3C)nc2c1`, for which the displacement was -24.7%.

As for `COc1ccc(C2CC(=O)C3=C(C2)Nc2ccccc2NC3c2cc(C)ccc2C)cc1` (stereo not given), the displacement was found to be -3.7%.
